Measurements: PubChem BioAssay (NCI)
Compounds without any hit were thinned out: in the full panel of roughly 83,000, 20% have a hit.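 A percent growth of 40 corresponds to 60% growth inhibition; 0 means no net growth; -100 means all cells died. Active threshold: below 10.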 A number with no mark means an inactive call. Active and inactive are the calls of the source.

Tests used:
Experiment in all cases: NCI-60 one-dose screen, 48 h (100 = growth as untreated, 0 = no growth, -100 = all killed)
[1] = test system: SK-MEL-2 melanoma; conditions: 10 µM unless noted
[2] = test system: EKVX NSCLC; conditions: 10 µM unless noted
[3] = test system: SN12C renal; conditions: 10 µM unless noted
[4] = test system: UO-31 renal; conditions: 10 µM unless noted
[5] = test system: ACHN renal; conditions: 10 µM unless noted
[6] = test system: CAKI-1 renal; conditions: 10 µM unless noted
[7] = test system: A498 renal; conditions: 10 µM
[8] = test system: HL-60(TB) leukemia; conditions: 10 µM unless noted
[9] = test system: CCRF-CEM leukemia; conditions: 10 µM unless noted
[10] = test system: TK-10 renal; conditions: 10 µM unless noted

| Compound | growth [1] | growth [2] | growth [3] | growth [4] | growth [5] | growth [6] | growth [7] | growth [8] | growth [9] | growth [10] |
| --- | --- | --- | --- | --- | --- | --- | --- | --- | --- | --- |
| NC(=Nc1ccccc1)N[N+](=O)[O-] | 127% | 94% | 102% | 92% | 114% | 97.6% | 110% | 38.7% | 52.1% |  |
| COC(=O)[C@@]1(C)CC[C@]2(C)CC[C@]3(C)C4=CC=C5C(=CC(=O)C(O)=C5C)[C@]4(C)CC[C@@]3(C)[C@@H]2C1 | -87.6% (active) | -77.8% (active) | -88.2% (active) | -99.4% (active) | -100% (active) |  | -97.9% (active) |  | -41.2% (active) |  |
| COc1cccc2c1c(C(=O)C(=O)Nc1ccn[nH]1)cn2Cc1ccc(F)cc1 | 93.8% | 119% | 100% | 89% |  |  | -72.9% (active) | 115% | 93.2% |  |
| CC[C@@H]1[C@@H](C)O[C@@](O)([C@@H](C)[C@H](O)[C@H](C)[C@H]2OC(=O)/C=C/C=C/[C@H](C)[C@@H]([C@@H](C)[C@@H](O)[C@H](C)[C@@]3(O)C[C@@H](O[C@H]4C[C@@H](O)[C@H](O)C(C)O4)[C@H](CC)[C@@H](C)O3)OC(=O)/C=C/C=C/[C@@H]2C)C[C@H]1O[C@@H]1C[C@@H](O)[C@H](O)C(C)O1 (stereo partly specified) | -92% (active) | -88.6% (active) | -75.1% (active) | -97% (active) | -96.8% (active) |  | -97.5% (active) | -73.3% (active) | -61.5% (active) |  |
| CC1=C([Te]c2ccc(O)cc2)C(=O)c2ccccc2C1=O | 31.2% | -57% (active) | 11.5% |  | 5.62% (active) | -93.3% (active) | -25.8% (active) | -38% (active) | -13.4% (active) | 36.1% |
| Cc1cc(N(CCCl)CCCl)ccc1/C=N\NC(=O)c1ccncc1 | 120% | 94.3% | 64.5% | 82.5% | 73.9% |  | -94.9% (active) | 53.4% | 68.2% |  |
| COC(=O)[C@H](Cc1ccccc1)NC(=O)c1csc([C@@H](C[C@H](C(C)C)N(C)C(=O)[C@@H](NC(=O)[C@H]2CCCN2C)C2CC2)OC(C)=O)n1 | 31.2% | 33.4% | 33% | 41.1% | 39.9% | 36.8% | 13.5% | -44.9% (active) | 4.07% (active) |  |
| Nc1ccc2c(c1)oc1ccccc12 | 102% | 83.5% | 94.6% | 69.3% | 102% | 82.5% | 103% | 78.3% | 55.6% |  |
| COC(=O)[C@@H](C)C[C@H](Cc1ccccc1)NC(=O)c1nc([C@@H](C[C@H](C(C)C)N(C)C(=O)[C@@H](NC(=O)[C@H]2CC(=O)CCN2C)C(C)C)OC(C)=O)sc1C(C)C | 5.7% (active) | 30% | 17.5% | 29.6% | 21.9% | 34.6% |  | -36.7% (active) | 9.87% (active) |  |
| COC(=O)[C@@H](C)C[C@H](Cc1ccc2ccccc2c1)NC(=O)c1csc([C@@H](C[C@H](C(C)C)N(C)C(=O)[C@@H](NC(=O)[C@H]2CCCCN2C)C(C)C)OC(C)=O)n1 | 57.8% | 46.1% | 33.5% | 23.1% | 4.23% (active) |  | 21.7% | 9.43% (active) | 24.2% |  |
| O=C1NC(=O)C(=Cc2cn(CCCCCCn3c4ccccc4c(=O)c4ccccc43)c3ccccc23)C(=O)N1 | 94% | 89.8% | 91.1% | 63.9% | 101% | 97.6% | -49.3% (active) | 78.7% | 80.6% |  |
| CC[C@H](C)[C@@H]([C@@H](CC(=O)N1CCC[C@H]1[C@H](OC)[C@@H](C)C(=O)N[C@H](C)[C@@H](O)c1ccccc1)OC)N(C)C(=O)[C@@H](NC(=O)[C@@H](NC)C(C)C)C(C)C | 41.8% | 41.7% | 36.7% | 40.6% | 29.3% |  | -11.7% (active) | -20.2% (active) | 20.8% |  |
| COc1cccc2c1c(C(=O)C(=O)Nc1cc(C)no1)cn2Cc1ccc(F)cc1 | 75.1% | 78.9% | 62.2% | 57.5% | 88.6% | 86.7% | 91.1% | 1.01% (active) | 66.6% |  |
| CC[C@H](C)[C@H](NC(=O)c1ccccn1)C(=O)N(C)[C@H](C[C@@H](OC(C)=O)c1nc(C(=O)N[C@@H](Cc2ccccc2)C[C@H](C)C(=O)OC)cs1)C(C)C | -8.78% (active) | 30.3% | 46.9% | 42.2% | 40.2% |  | -5.19% (active) | -21.2% (active) | 7.71% (active) |  |
| CCOc1ccc(/C=C/[N+](=O)[O-])cc1 | 101% | 93.7% | 94.5% | 71.1% | 96.3% | 101% | 78.1% | 105% | 90.6% |  |
| CC[C@H](C)[C@H](NC(=O)N[C@@H](C)c1ccccc1)C(=O)N(C)[C@H](C[C@@H](OC(C)=O)c1nc(C(=O)N[C@@H](Cc2ccccc2)C[C@H](C)C(=O)OC)cs1)C(C)C | -14.9% (active) | 36.7% | 39.9% | 28.5% | 21.5% |  | -4.53% (active) | -16.9% (active) | 10.7% |  |
| COC(=O)[C@@H](C)C[C@H](Cc1ccccc1)NC(=O)c1nc([C@@H](C[C@H](C(C)C)N(C)C(=O)[C@@H](NC(=O)[C@H]2C[C@H](O)CCN2C)C(C)C)OC(C)=O)sc1C(C)C | 12.4% | 35.2% | 7.67% (active) | 12.5% | 10.8% | 23.8% |  | -42.3% (active) | 4.78% (active) |  |
| CNC(=O)Oc1ccc2c(c1)OCO2 | 98.2% | 97.9% | 99.7% | 98.1% | 99.3% | 100% |  | 94.3% | 111% |  |
| COC(=O)N[C@H]1CCc2c(Br)c(OC)c(OC)c(OC)c2-c2ccc(SC)c(=O)cc21 | 29.4% | 46% | 25.1% | 18.2% | 26.7% | 13.7% |  | -43.7% (active) | 3.65% (active) |  |
| CC(C)=CCc1c(O)c(C(=O)CC(C)C)c(O)c2c(-c3ccccc3)cc(=O)oc12 | 40.5% | 36.7% | 33.7% | 44.9% | 59.4% |  | 32.6% | 27.5% | 23.6% |  |
| COC(=O)[C@@H](C)C[C@H](Cc1ccccc1)NC(=O)c1csc([C@@H](C[C@H](C(C)C)N(C)C(=O)C2(NC(=O)[C@H]3CCCCN3C)CC2)OC(C)=O)n1 | 34.1% | 29.1% | 31.3% | 48% | 32.4% | 59.8% | -5.45% (active) | -46.1% (active) | 3.37% (active) |  |
| CN(C)C(=O)Oc1ccccc1 | 108% | 104% | 106% | 103% |  |  |  | 94.5% | 104% |  |
| CCCCNC(c1ccc(Cl)cc1)C(O)c1ccc(Cl)cc1 (stereo unspecified) | 62.5% | 53.9% |  | 36.9% | 35.2% | 30.3% | 57.8% | 19.6% | 29.7% | 56.8% |
| COC(=O)[C@@H](C)C[C@H](Cc1ccccc1)NC(=O)c1nc([C@@H](C[C@H](C(C)C)N(C)C(=O)[C@@H](NC(=O)[C@H]2CCCCN2C)C(C)C)OC(C)=O)sc1C(C)C | 20% | 31.2% |  | 18.3% | 18.4% |  | -9.92% (active) | -45.5% (active) | 7.31% (active) | 45% |
| C[C@@H]1CCC2[C@@H](C)[C@H](OC(=O)CCC(=O)NCCNC(=O)Cc3cc(=O)oc4cc(N(C)C)ccc34)O[C@@H]3O[C@]4(C)CC[C@@H]1C23OO4 (stereo partly specified) | 40.7% | 35.3% |  | 13% | 40.3% | 44.1% | 64.9% | -38.8% (active) | 23% | 20% |
| CCn1nccc1NC(=O)C(=O)c1cn(Cc2ccc(F)cc2)c2cccc(OC)c12 | 48.2% | 81.6% |  | 47.5% |  | 98.6% | 94.1% | 56.8% | 76.6% | 120% |
| CCC(=O)Nc1ccc(Cl)c(Cl)c1 | 94.3% | 98.4% |  | 89% | 98.2% | 96.8% | 89.7% | 92.4% | 103% | 86.3% |
| CC(C)(C)C(=O)OCOP(=O)(OCOC(=O)C(C)(C)C)C1CCCN(O)C1=O (stereo unspecified) | 24.9% | 19.7% |  | 5.91% (active) | 8.69% (active) |  | -24.3% (active) | -21% (active) | 9.89% (active) | 2.8% (active) |
